We go through one compound from the supplement of paper PMC11732987, “Enantioselective OTUD7B fragment discovery through chemoproteomics screening and high-throughput optimisation” (Communications Chemistry, 2025).

Unmarked numbers belong to inactive results.

What all share (experiment): log2 ratio of Biotin-Ahx-Ub-VS probe labelling (fragment/DMSO); higher = less target engagement (more negative = stronger competition), active = hit call of the paper (q ≤ 0.05, log2 ratio ≤ -1)
Details in all cases: compound concentration: 200 uM; treatment time: 3 h

The target in one assay is T1, OTUD6B (UniProt Q8N6M0).
T1 sequence (whole entry): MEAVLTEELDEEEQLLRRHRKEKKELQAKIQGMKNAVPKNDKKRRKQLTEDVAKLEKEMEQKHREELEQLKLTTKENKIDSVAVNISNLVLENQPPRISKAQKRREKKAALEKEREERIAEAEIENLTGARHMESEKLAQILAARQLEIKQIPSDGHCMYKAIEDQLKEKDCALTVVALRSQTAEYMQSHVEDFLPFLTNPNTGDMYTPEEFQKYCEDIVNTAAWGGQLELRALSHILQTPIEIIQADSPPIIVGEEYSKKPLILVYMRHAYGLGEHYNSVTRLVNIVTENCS
The method in brief:
(§1)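 Global-median-normalised Spectronaut label-free quantities were compared by unpaired t-test, and values are average log2 ratios of fragment over vehicle. Only proteins with ≥2 unique peptides were used. HEK293T lysate (495 µg per sample) was treated in triplicate with fragment at 200 µM or vehicle for 3 h and then with Biotin-Ahx-Ub-VS at 0.5 µM final for 1 h. Labelled DUBs were then NeutrAvidin-enriched, digested with LysC and trypsin, and run by diaPASEF LC-MS/MS.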

In another assay the target is T2, OTUD7B (UniProt Q6GQQ9).
T2 sequence (whole entry): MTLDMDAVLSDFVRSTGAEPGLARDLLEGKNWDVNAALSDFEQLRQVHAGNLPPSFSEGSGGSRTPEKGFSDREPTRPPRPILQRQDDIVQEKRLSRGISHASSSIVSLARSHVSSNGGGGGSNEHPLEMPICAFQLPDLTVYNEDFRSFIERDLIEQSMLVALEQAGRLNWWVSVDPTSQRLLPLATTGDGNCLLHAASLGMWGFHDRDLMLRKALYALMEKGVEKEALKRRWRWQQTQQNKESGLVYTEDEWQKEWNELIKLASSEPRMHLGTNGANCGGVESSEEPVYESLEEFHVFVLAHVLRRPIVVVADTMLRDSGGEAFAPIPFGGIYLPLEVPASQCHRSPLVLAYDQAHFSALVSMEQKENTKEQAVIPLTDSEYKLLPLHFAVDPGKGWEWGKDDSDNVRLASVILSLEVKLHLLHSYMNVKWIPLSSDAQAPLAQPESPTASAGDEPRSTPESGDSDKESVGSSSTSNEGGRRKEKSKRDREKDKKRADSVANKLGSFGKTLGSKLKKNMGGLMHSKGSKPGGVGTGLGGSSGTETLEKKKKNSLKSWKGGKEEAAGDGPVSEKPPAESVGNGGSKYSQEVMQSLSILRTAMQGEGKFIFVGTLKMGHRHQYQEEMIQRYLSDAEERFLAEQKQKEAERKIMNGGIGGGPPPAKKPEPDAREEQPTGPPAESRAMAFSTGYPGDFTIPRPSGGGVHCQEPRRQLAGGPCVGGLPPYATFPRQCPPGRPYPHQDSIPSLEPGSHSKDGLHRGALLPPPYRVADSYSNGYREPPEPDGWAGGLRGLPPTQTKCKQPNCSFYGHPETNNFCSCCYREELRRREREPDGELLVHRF
The method in brief: as §1

The target in a further assay is PRPF8 (UniProt Q6P2Q9). The method in brief: as §1
Another assay has as its target T3, PSMD7 (UniProt P51665).
T3 sequence (whole entry): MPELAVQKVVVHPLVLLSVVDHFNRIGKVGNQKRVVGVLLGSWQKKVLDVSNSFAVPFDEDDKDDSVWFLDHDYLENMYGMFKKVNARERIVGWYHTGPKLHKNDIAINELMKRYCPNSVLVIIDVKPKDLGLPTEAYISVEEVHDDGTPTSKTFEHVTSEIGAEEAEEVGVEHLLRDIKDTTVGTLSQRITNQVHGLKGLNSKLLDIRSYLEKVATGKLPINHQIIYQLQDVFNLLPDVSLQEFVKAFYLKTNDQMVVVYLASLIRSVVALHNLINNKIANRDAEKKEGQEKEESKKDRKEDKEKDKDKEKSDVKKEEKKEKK
In short, it runs like this: as §1

The target in another assay is UCHL1 (UniProt P09936). The method in brief:
as §1

For a further assay, the target named is T4, UCHL3 (UniProt P15374).
T4 sequence (whole entry): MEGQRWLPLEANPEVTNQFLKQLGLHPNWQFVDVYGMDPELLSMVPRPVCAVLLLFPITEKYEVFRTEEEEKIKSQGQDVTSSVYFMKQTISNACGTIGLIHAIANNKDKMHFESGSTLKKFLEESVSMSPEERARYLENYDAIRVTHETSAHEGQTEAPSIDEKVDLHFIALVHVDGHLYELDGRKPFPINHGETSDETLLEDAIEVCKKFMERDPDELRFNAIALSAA
In short, it runs like this: as §1

For the next assay, the target named is T5, UCHL5 (UniProt Q9Y5K5).
T5 sequence (whole entry): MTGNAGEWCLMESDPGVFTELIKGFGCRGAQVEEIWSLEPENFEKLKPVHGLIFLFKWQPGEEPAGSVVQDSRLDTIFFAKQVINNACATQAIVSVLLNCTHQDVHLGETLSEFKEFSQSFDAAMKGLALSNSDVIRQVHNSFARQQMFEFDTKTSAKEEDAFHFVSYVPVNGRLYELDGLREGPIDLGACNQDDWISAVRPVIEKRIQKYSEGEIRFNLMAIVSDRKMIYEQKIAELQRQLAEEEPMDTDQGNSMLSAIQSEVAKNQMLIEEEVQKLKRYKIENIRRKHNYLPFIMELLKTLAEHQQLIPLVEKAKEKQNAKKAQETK
In short, it runs like this:
as §1

A further assay addresses USP10 (UniProt Q14694). In short, it runs like this: as §1
In a further assay the target is T6, USP15 (UniProt Q9Y4E8).
T6 sequence (whole entry): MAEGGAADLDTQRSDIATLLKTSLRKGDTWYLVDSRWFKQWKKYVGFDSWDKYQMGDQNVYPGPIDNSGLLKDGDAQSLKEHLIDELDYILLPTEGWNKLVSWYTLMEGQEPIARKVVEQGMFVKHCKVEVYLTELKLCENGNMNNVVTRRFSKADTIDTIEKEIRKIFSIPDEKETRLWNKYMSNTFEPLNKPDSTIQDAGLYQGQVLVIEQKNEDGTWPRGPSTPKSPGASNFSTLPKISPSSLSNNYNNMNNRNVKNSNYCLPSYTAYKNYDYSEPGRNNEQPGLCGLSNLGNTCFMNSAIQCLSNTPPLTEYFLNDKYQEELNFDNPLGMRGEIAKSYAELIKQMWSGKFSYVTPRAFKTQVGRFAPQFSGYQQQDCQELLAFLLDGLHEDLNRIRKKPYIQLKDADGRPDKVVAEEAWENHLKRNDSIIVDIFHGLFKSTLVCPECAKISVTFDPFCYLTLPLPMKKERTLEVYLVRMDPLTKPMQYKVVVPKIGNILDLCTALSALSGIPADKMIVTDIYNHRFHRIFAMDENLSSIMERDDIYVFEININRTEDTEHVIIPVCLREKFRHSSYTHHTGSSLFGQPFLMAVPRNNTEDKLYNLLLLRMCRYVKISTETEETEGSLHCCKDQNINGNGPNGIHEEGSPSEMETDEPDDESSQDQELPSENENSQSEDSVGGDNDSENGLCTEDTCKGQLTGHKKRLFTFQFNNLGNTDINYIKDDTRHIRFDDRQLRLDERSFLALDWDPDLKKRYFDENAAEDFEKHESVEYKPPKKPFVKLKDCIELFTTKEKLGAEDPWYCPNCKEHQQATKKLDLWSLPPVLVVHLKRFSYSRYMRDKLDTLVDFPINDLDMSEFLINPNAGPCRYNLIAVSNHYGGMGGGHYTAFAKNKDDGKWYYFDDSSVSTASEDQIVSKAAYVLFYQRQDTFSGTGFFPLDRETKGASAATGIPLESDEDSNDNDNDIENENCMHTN
In short, it runs like this:
as §1

Chain of UCHL1 (P09936 whole entry, looked up): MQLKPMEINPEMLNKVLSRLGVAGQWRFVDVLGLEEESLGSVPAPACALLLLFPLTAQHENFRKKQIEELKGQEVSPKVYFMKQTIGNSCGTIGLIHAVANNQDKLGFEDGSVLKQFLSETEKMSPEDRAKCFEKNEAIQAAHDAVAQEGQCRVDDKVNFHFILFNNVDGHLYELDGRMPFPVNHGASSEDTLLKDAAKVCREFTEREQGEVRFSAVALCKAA
Chain of USP10 (Q14694 whole entry): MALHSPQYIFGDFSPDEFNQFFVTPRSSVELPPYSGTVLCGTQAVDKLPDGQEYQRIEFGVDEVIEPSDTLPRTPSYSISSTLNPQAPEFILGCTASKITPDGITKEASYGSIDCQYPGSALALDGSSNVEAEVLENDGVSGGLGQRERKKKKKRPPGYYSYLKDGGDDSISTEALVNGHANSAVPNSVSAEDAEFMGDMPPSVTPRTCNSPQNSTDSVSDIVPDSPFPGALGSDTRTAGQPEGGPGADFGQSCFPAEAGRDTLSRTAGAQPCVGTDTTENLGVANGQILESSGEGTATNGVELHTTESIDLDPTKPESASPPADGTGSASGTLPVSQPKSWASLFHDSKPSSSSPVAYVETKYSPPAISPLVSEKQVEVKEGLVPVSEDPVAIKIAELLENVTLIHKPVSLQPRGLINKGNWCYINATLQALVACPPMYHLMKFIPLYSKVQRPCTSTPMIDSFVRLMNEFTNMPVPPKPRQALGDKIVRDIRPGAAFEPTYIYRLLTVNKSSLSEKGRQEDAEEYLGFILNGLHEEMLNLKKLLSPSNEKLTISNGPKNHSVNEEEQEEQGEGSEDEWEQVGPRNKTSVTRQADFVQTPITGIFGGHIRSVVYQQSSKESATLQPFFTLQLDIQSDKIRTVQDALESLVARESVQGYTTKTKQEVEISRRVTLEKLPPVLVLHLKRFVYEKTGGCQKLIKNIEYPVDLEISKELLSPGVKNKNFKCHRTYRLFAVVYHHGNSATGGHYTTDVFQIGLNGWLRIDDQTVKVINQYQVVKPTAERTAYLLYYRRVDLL

For `O=C(CCl)N1CCC(c2nc3ccccc3o2)CC1`, the “log2 ratio of Biotin-Ahx-Ub-VS probe labelling” value in the assay with OTUD6B is -0.508; in the assay with OTUD7B it was -0.632; with PRPF8, -0.0832; with PSMD7 it was -0.495; with UCHL1, -1.65 (active); with UCHL3 it was 0.054. Also, the “log2 ratio of Biotin-Ahx-Ub-VS probe labelling” value with UCHL5 was -0.349; in the assay with USP10 it was -0.114; in the assay with USP15, -0.214.
